Laboratory results published in PubChem BioAssay (NCATS).
Results filed as inconclusive are left out. The source made the active and inactive calls. Unless noted, calls come from the whole dose curve; as a rule, active = well fitted cell-killing curve with a large enough effect; inconclusive = small, poorly fitted or top-dose-only effect, or effect the other way; inactive = no such curve, though single readings can be large or run the other way.

Experiments:
[1] = Quantitative High-Throughput drug screen in 47 multiple myeloma cell lines against the NCATS MIPE library collection: XG1_PLB cell viability assay (AID 1919866); note: nearly all actives have a fitted effect of over 35% in size
How it was run: (§1)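 qHTS format: cells plated (500/well), pin-dosed with MIPE 4.0 compounds, kept 48 h at 37 °C. Readout was CellTiter-Glo luminescence, median RLU.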

[2] = Quantitative High-Throughput drug screen in 47 multiple myeloma cell lines against the NCATS MIPE library collection: VP6_DJ cell viability assay (AID 1919867); note: nearly all actives have a fitted effect of over 40% in size
How it was run: as §1

[3] = Quantitative High-Throughput drug screen in 47 multiple myeloma cell lines against the NCATS MIPE library collection: UTMC2_PLB cell viability assay (AID 1919868); conditions: CellTiter-Glo ATP luminescence, 48 h; viability (% of DMSO control): at 45.8 µM (top of the series) unless noted; note: nearly all actives have a fitted effect of over 55% in size
How it was run: as §1

[4] = Quantitative High-Throughput drug screen in 47 multiple myeloma cell lines against the NCATS MIPE library collection: PE2_PLB cell viability assay (AID 1919869); note: nearly all actives have a fitted effect of over 35% in size
How it was run: as §1

[5] = Quantitative High-Throughput drug screen in 47 multiple myeloma cell lines against the NCATS MIPE library collection: PCM6_Riken cell viability assay (AID 1919870); note: nearly all actives have a fitted effect of over 30% in size
How it was run: as §1

[6] = Quantitative High-Throughput drug screen in 47 multiple myeloma cell lines against the NCATS MIPE library collection: RPMI8226_ATCC cell viability assay (AID 1919871); note: nearly all actives have a fitted effect of over 30% in size
How it was run: as §1

[7] = Quantitative High-Throughput drug screen in 47 multiple myeloma cell lines against the NCATS MIPE library collection: OPM2_DSMZ cell viability assay (AID 1919872); note: nearly all actives have a fitted effect of over 30% in size
How it was run: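 Luminescent ATP measurement with CellTiter-Glo gives viability, scaled between DMSO-only wells (100%) and media-only wells (0%). Cells, 500 per well, faced library compounds for 48 hours at 37C.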

[8] = Quantitative High-Throughput drug screen in 47 multiple myeloma cell lines against the NCATS MIPE library collection: KMS11_JCRBsus cell viability assay (AID 1919873); note: nearly all actives have a fitted effect of over 50% in size
How it was run: as §1

[9] = Quantitative High-Throughput drug screen in 47 multiple myeloma cell lines against the NCATS MIPE library collection: KMS28BM_JCRB cell viability assay (AID 1919874); note: nearly all actives have a fitted effect of over 35% in size
How it was run: as §1

[10] = qHTS drug screen for cell cycle checkpoint inhibitors in PARPi-resistant BRCA-mutant ovarian cancer cell lines. (AID 1963452; calls by dose curve); conditions: PEO1/OlaR viability, CellTiter-Glo luminescence, 96 h; for Z-AUC: stronger effect = lower value
How it was run: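 PEO1, PEO4 and PEO1/OlaR ovarian cancer cells, 600 per well, exposed 96 h at 37C to a dilution series. Viability read by CellTiter-Glo luminescence, normalized to DMSO and empty wells; activity summarized as Z-AUC.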

[11] = measured here: PEO1 parental Z-AUC
Potency is the fitted concentration of half-maximal effect.

Row | Compound | Potency [1] | Potency [2] | Potency [3] | Potency [4] | Potency [5] | Potency [6] | Potency [7] | Potency [8] | Potency [9] | Z-AUC [10] | Z-AUC [10, 11] | Z-AUC ([10]; measured here: PEO4 Z-AUC) | Potency [10]
1 | COc1cc2c(NC3CCN(C(C)C)CC3)nc(C3CCCCC3)nc2cc1OCCCN1CCCC1 | 4.69 µM (active) | 5.9 µM (active) | 13.2 µM (active) | 5.26 µM (active) | 3.32 µM (active) | 6.62 µM (active) | 7.43 µM (active) | 8.33 µM (active) | 14.8 µM (active) | 0.841 (inactive) | 0.768 | 0.938 | –
2 | Nc1ccccc1NC(=O)c1ccc(CNC(=O)OCc2cccnc2)cc1 | 1.66 µM (active) | 0.743 µM (active) | 1.32 µM (active) | 1.66 µM (active) | 1.66 µM (active) | 3.32 µM (active) | 2.09 µM (active) | 1.87 µM (active) | 1.05 µM (active) | -0.769 (inactive) | -1.32 | -1.54 | –
3 | NC1(Cc2ccc(Cl)cc2)CCN(c2ncnc3[nH]ccc23)CC1 | 3.72 µM (active) | 3.72 µM (active) | 0.264 µM (active) | 7.43 µM (active) | 5.9 µM (active) | 14.8 µM (active) | 18.7 µM (active) | 10.5 µM (active) | 4.18 µM (active) | -0.805 (inactive) | -1.02 | -1.03 | –
4 | COc1cc2c(Oc3ccc(NC(=O)C4(C(=O)Nc5ccc(F)cc5)CC4)cc3F)ccnc2cc1OCCCN1CCOCC1 | 9.35 µM (active) | 3.72 µM (active) | 3.32 µM (active) | 8.33 µM (active) | 10.5 µM (active) | 13.2 µM (active) | 4.18 µM (active) | 1.18 µM (active) | 3.32 µM (active) | -0.782 (inactive) | -0.246 | -0.374 | –
5 | Cc1ccc(C(N)=O)cc1Nc1nccc(-c2cn(C(C)C)c3cnccc23)n1 | 3.72 µM (active) | 2.35 µM (active) | 6.62 µM (active) | 3.72 µM (active) | 2.09 µM (active) | 16.6 µM (active) | 14.8 µM (active) | 4.69 µM (active) | 5.9 µM (active) | -1.23 (inactive) | -1.45 | -1.25 | –
6 | CCC[C@H](NC(=O)C(C#N)=Cc1cccc(Br)n1)c1ccccc1 | 1.66 µM (active) | 2.09 µM (active) | 2.09 µM (active) | 2.09 µM (active) | 1.05 µM (active) | 2.96 µM (active) | 5.26 µM (active) | 2.96 µM (active) | 2.64 µM (active) | – | – | – | –
7 | CC(=O)Nc1nc(C)c(-c2ccc(Cl)c(S(=O)(=O)NCCO)c2)s1 | 1.66 µM (active) | 2.64 µM (active) | 0.526 µM (active) | 4.69 µM (active) | 4.69 µM (active) | 16.6 µM (active) | 14.8 µM (active) | 5.26 µM (active) | 18.7 µM (active) | -1.67 (inactive) | -0.921 | -1.08 | –
8 | Cc1cc(Nc2ncnc3ccc(-c4ccc(CNCCS(C)(=O)=O)o4)cc23)ccc1Oc1ccn2ncnc2c1 | 6.62 µM (active) | 1.48 µM (active) | 6.62 µM (active) | 3.32 µM (active) | 16.6 µM (active) | 26.4 µM (active) | 20.9 µM (active) | 5.9 µM (active) | 16.6 µM (active) | 0.841 (inactive) | 0.912 | 0.782 | –
9 | COc1ccc(F)c(F)c1C(=O)c1cnc(NC2CCN(S(C)(=O)=O)CC2)nc1N | 1.66 µM (active) | 0.935 µM (active) | 2.35 µM (active) | 2.09 µM (active) | 0.743 µM (active) | 2.96 µM (active) | 3.32 µM (active) | 1.48 µM (active) | 3.32 µM (active) | – | -1.69 | -1.31 | 0.871 µM (active)
10 | Cc1cc(Nc2cc(N3CCN(C)CC3)nc(C=Cc3ccccc3)n2)n[nH]1 | 4.81 µM (active) | 15.2 µM (active) | 1.91 µM (active) | 13.6 µM (active) | 30.3 µM (active) | 13.6 µM (active) | 8.55 µM (active) | 1.21 µM (active) | 13.6 µM (active) | – | – | – | –
11 | CCCCc1nc2cc(C=CC(=O)NO)ccc2n1CCN(CC)CC | 1.48 µM (active) | 0.0105 µM (active) | 0.264 µM (active) | 1.66 µM (active) | 0.0132 µM (active) | 1.32 µM (active) | 0.833 µM (active) | 0.372 µM (active) | 0.187 µM (active) | – | – | – | –
12 | C[C@@H](Oc1cc(-c2cnn(C3CCNCC3)c2)cnc1N)c1c(Cl)ccc(F)c1Cl | 4.69 µM (active) | 4.18 µM (active) | 2.35 µM (active) | 6.62 µM (active) | 14.8 µM (active) | 13.2 µM (active) | 18.7 µM (active) | 2.64 µM (active) | 8.33 µM (active) | 0.111 (inactive) | -0.187 | -0.116 | –
13 | O=C(CCCCCCNC(=O)c1cnc(N(c2ccccc2)c2ccccc2)nc1)NO | 9.35 µM (active) | 2.35 µM (active) | 7.43 µM (active) | 9.35 µM (active) | 9.35 µM (active) | 14.8 µM (active) | 10.5 µM (active) | 7.43 µM (active) | 4.18 µM (active) | 0.809 (inactive) | 0.473 | 0.434 | –
14 | COc1cc(C)c(Sc2cnc(NC(=O)c3ccc(CNC(C)C(C)C)cc3)s2)cc1C(=O)N1CCN(C(C)=O)CC1 (configuration not stated) | 18.7 µM (active) | 7.43 µM (active) | 4.18 µM (active) | 13.2 µM (active) | 23.5 µM (active) | 14.8 µM (active) | 20.9 µM (active) | 8.33 µM (active) | 13.2 µM (active) | -0.385 (inactive) | -0.662 | -0.689 | –
15 | Nc1ccccc1NC(=O)c1ccc(CNc2nccc(-c3cccnc3)n2)cc1 | 1.18 µM (active) | 0.469 µM (active) | 0.833 µM (active) | 1.32 µM (active) | 2.35 µM (active) | 2.64 µM (active) | 2.64 µM (active) | 0.662 µM (active) | 0.833 µM (active) | -0.45 (inactive) | -0.821 | -0.657 | –
16 | Cc1ccc(C(=O)Nc2ccc(CN3CCN(C)CC3)c(C(F)(F)F)c2)cc1C#Cc1cnc2cccnn12 | 1.32 µM (active) | 1.32 µM (active) | 0.59 µM (active) | 0.935 µM (active) | 1.18 µM (active) | 11.8 µM (active) | 5.26 µM (active) | 1.48 µM (active) | 7.43 µM (active) | -2.19 (inactive) | -1.43 | -0.606 | –
17 | CC(C)c1ccc(Cn2ccc3c4c(N)nc(NC5CC5)nc4ccc32)cc1 | 0.743 µM (active) | 3.32 µM (active) | 1.87 µM (active) | 2.35 µM (active) | 5.9 µM (active) | 14.8 µM (active) | 6.62 µM (active) | 1.05 µM (active) | 1.66 µM (active) | -1.65 (inactive) | -2.21 | -2.38 | –
18 | Nc1ncnc2c1c(-c1cccc(OCc3ccccc3)c1)cn2C1CC(CN2CCCC2)C1 (configuration not stated) | 8.33 µM (active) | 0.743 µM (active) | 0.0662 µM (active) | 1.66 µM (active) | 7.43 µM (active) | 2.96 µM (active) | 14.8 µM (active) | 0.372 µM (active) | 0.526 µM (active) | -0.938 (inactive) | -0.783 | -1.2 | –
19 | CC1(O)CC(c2nc(-c3ccc4ccc(-c5ccccc5)nc4c3)c3c(N)nccn23)C1 (configuration not stated) | 5.9 µM (active) | 0.166 µM (active) | 0.166 µM (active) | 1.66 µM (active) | 14.8 µM (active) | 0.235 µM (active) | 18.7 µM (active) | 0.187 µM (active) | 0.148 µM (active) | -2.04 (inactive) | -0.993 | -1.72 | –
20 | Cc1cc(CN2CCN(c3c(Br)cnc4nc(-c5ccc(N6CCN(C)CC6)cc5)[nH]c34)CC2)no1 | 2.09 µM (active) | 3.32 µM (active) | 10.5 µM (active) | 6.62 µM (active) | 3.32 µM (active) | 29.6 µM (active) | 18.7 µM (active) | 1.05 µM (active) | 2.96 µM (active) | 0.133 (inactive) | 0.0389 | -0.2 | –
21 | C=CC(=O)Nc1cc2c(Nc3ccc(F)c(Cl)c3)ncnc2cc1OCCCN1CCOCC1 | 2.64 µM (active) | 1.18 µM (active) | 4.69 µM (active) | 1.87 µM (active) | 1.48 µM (active) | 20.9 µM (active) | 20.9 µM (active) | 9.35 µM (active) | 5.26 µM (active) | -0.343 (inactive) | -0.823 | -1.15 | –
22 | O=C(NC1CCNCC1)c1[nH]ncc1NC(=O)c1c(Cl)cccc1Cl | 0.833 µM (active) | 0.59 µM (active) | 0.662 µM (active) | 0.833 µM (active) | 0.166 µM (active) | 1.05 µM (active) | 0.526 µM (active) | 0.332 µM (active) | 0.264 µM (active) | – | -1.49 | -1.05 | 0.977 µM (active)
23 | CN(C)Cc1c(C(=O)NCCOc2ccc(C(=O)NO)cc2)oc2ccccc12 | 1.05 µM (active) | 0.148 µM (active) | 0.418 µM (active) | 2.35 µM (active) | 0.935 µM (active) | 1.48 µM (active) | 1.05 µM (active) | 0.662 µM (active) | 0.418 µM (active) | -0.744 (inactive) | -1.25 | -1.26 | –
